# Experimental data: the supplement of paper PMC10681739
# Biological target: RUNX1 (UniProt Q01196)
# Assay: RUNX1 binding intensity (PBM fluorescence) in presence of ETS1, normalised to RUNX1-only experiment (arbitrary fluorescence units); higher = stronger binding
# Conditions: RUNX1 concentration 2 nM; ETS1 concentration 25 nM
# Description: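 Cooperative gcPBM on 36-bp genomic probes with neighbouring ETS1 and RUNX1 sites. Recombinant human RUNX1 (2 nM) was incubated alone or with ETS1 (25 nM) and detected with anti-RUNX1 antibody plus Alexa488 secondary. Values are medians over 4 replicate spots; the RUNX1+ETS1 data were normalised to the RUNX1-only data. The probes sit in constant array flanks that are not printed.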
# 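Also: Full-length recombinant human ETS1 or RUNX1 bound to double-stranded 36-bp genomic probes on microarrays, detected by protein-specific primary antibody and Alexa488 secondary, spot fluorescence as median of four replicate spots.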
# RUNX1, sequence (Q01196 whole entry): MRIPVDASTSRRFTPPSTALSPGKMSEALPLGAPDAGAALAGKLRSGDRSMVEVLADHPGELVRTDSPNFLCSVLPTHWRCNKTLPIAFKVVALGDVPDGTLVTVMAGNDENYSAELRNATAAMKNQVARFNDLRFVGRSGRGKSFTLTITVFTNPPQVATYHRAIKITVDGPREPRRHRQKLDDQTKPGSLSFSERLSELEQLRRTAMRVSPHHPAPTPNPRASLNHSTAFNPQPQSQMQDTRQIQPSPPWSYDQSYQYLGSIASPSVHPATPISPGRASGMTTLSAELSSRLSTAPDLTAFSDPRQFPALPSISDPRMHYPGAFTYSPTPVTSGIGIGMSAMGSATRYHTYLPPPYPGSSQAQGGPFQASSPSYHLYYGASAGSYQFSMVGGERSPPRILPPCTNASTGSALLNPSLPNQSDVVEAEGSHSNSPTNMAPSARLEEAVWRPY
row,Sequence,RUNX1 binding intensity
1,TGGAAGCGGCTTCCGGGGTGAATGCGGTTGGATCGT,3030
2,AGCTAGGACAGGATGTGAAAACCACACTGACAAAGT,3510
3,CTCTTCCTGCCTGTCCGTGGCTGGTGTGGTTTGCGT,2670
4,GATCTGTGCTCAGGATGTGGTGAGAGAATAAGGAAG,1050
5,GAGAAACAAACAGGATGTGGTCTCTGCCCTGGAGGA,2420
6,TTAAACACGGAAGTGCATCGGTTGTTGTGGTTATTC,1150
7,CCAGGGCCGGAAGTGCTGGTGGTGGTTTCCATCATG,1750
8,AGCGCTTCCTGGCTCCGGCCCCGCCCCTGCGGTCGG,1880
9,AAGTTTTGGGTTTTCCGCCCACAGCCGCCGAAAGTG,1090
10,TGGGTACTTCCTGTGACAAATCGAGTTGACCACATG,1720
11,CAAGAGAAAGGAAGTGGAAGCTCTTGTGGTCTGGAA,1240
12,GAGTCGCTTCCGCTCCCGCCCCGCTCTGTGGCGTAG,1980
13,TTCTGTAGCTTAGGATGTGGGTTTCTTTGTTTCTGA,1030
14,GCGCCCGGAAGGAAGGCTGGGGTAGGTTGTGGTTTC,1140
15,CTTCACTATGCATCCTGTACTGCAACCACACCAAAC,1910
16,CCGAGCTTAACGACATCCTGCGGCTCAGCGTGGAGG,1190
17,AAGTTGATTTCCGGGTAGTCTGTGGTTTCCTAATCA,3880
18,AAACTACACCTCAGAGGATGTGGTTCCTTCTCTCAT,946
19,CGTTTCCTGTCTGGGACTGCGCCCACGCGGTCACGT,2450
20,GACACAAGACAGTTTCCGTCAGTGGTTAAGCCCTAA,1270

row,Sequence,RUNX1 binding intensity
1,TGGTTCCACCGACCGGAAGGGCCACAAGGATCCCCG,1250
2,CATCAAGTATTTCCTCACGCAAGCAACCGCATCCAT,1380
3,CAGAGGACAGGATGCCAACCCCAAAACCGCAGCGAC,9280
4,CGAAGCCAGGAAATAAGGATAAACCACAGAAAGAAA,2010
5,TTATTTCCTCTTTTTTTTTTTTTTTTTGGTTTTGCT,4230
6,CCTCTTGCTGCCTCTTCCTGTGGTCTTTTCTCTGTC,2720
7,TGGCGCTTCCTGTCGCTACCGCTGCGGCCCAGGGCC,1860
8,CCCTCATCTTCCTGCTTCAGGCAGCTGTGGTTTACC,1660
9,AGGTACCAGGCCCGGAAACCACGGAAAGGGGAACTT,1100
10,TGAAGTTGGTGTTTTCCGGGGGCGGTTTTTCCATTG,969
11,TGCCACCTGCTTCCTGCCTGTGTAGCCACAAGGGAC,1600
12,GCCCAATTCCCGAATCCGGTCTGCGGCGCGCTCGGG,1170
13,CTGTGACACGTGCGGAAGCTGTGGTAAGTGCATCCA,984
14,AGTACGATGGGAGGAAGTGGTTTGTAAGAGGAGGAC,1490
15,TGCAGCCTATTTCCTCTAACCCGCAGATCCACTATG,2250
16,CCCCTGCCCCTTCCTGGAAGGCTGCGGTGTAACACC,1780
17,AGAGCAACAGGATGCAAATAACCACAAGCAAGAATA,3320
18,CGGCTAGGAAATAAAGAGCCTTCTCTCCGCGGTAGG,2200
19,GTTGAAATTGAGCTTCCGTTGGTGGTTAACCCTCTG,1310
20,ATGGTGTAGAGAGGATGTGGGCTTTAAGGTCAGAGA,1000
